hNpr1 antagonist: antagonists of human natriuretic peptide receptor Npr1; P16066; HEK293 hNpr1 GloSensor cGMP, ANP-stimulated luminescence; Potency, µM (doses to about 46.3 µM), actives largely listed as inhibitors; hit rate 1.6% among 76,000; AID 1347048; calls by dose curve; further: nearly all actives have a fitted effect of over 60% in size
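Compound pre-incubated 30 min at room temperature on GloSensor-loaded HEK293 cells stably carrying hNpr1 and the pGS-40F cGMP biosensor. Stimulation uses hNppA at 0.1 nM final; luminescence is taken at baseline and 20 min post-agonist.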
HEK293 tox: kills HEK 293 cells. HEK 293 viability, ATP luminescence (CellTiter-Glo), 48-72 h. Potency, µM (highest dose often 115 µM), actives largely listed as inhibitors. hit rate 6.6% among 94,000. AID 1345083; further: nearly all actives have a fitted effect of over 60% in size
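Pintool-delivered compounds were incubated with HEK 293 cells (250 cells/well) at 37 degree Celsius for 48 or 72 hr. ATP-dependent luminescence (CellTiter-Glo) then reported remaining viable cells.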
GPT2 inhibitor: GPT2 alanine aminotransferase inhibition; Q8TD30; Recombinant GPT2, coupled pyruvate oxidase/HRP Amplex Red fluorescence; Potency, µM (highest dose often 57.7 µM), hits mostly inhibitors; AID 1671188; hit rate 0.25% among 100,000; further: nearly all actives have a fitted effect of over 60% in size
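GPT2 10ng/uL, a-KG 250uM, L-Ala 2mM, HEPES pH7.5 + 0.0001% Tween; 30 min RT. Then Amplex mix (PO/HRP/ThPP), 30 min RT dark, fluorescence. AOA 50uM used as positive control.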
NIH3T3 tox: NIH 3T3 cell cytotoxicity; NIH 3T3 viability, CellTiter-Glo ATP luminescence, 48-72 h; Potency, µM (top dose mostly 96.7 µM), most hits filed as inhibitors; hit rate 4.3% among 94,000; AID 1345082; further: nearly all actives have a fitted effect of over 55% in size
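First NIH 3T3 cells are plated at 400 cells/well; next compound is pinned in; then plates incubate 48 or 72 hr at 37 °C; finally CellTiter-Glo is added and luminescence read after 10 min.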
FLuc inh-1: inhibitors of firefly (Photinus pyralis) luciferase | P08659 | purified P. pyralis luciferase, luminescence, biochemical | Potency, µM (highest dose often 115 µM), hits mostly inhibitors | hit rate 2.5% among 76,000; further: nearly all actives have a fitted effect of over 65% in size
Target sequence (P08659 whole entry, looked up): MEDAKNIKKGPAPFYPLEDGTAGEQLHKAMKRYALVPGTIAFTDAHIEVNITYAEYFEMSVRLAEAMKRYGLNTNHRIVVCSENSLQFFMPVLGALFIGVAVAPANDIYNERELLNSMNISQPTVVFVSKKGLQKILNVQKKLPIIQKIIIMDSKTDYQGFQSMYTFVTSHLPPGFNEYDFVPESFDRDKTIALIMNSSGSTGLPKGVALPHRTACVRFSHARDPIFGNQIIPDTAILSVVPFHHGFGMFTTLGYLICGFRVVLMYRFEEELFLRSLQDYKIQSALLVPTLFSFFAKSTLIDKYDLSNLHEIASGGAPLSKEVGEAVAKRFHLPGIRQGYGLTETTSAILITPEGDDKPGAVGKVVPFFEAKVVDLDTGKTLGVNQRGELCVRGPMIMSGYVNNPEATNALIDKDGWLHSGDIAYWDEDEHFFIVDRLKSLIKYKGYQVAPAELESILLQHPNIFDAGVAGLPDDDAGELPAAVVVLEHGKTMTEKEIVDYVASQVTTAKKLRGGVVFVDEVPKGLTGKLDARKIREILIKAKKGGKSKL
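Purified 10nM P. pyralis luciferase with 10uM D-luciferin and 10uM ATP in 50mM Tris acetate pH 7.5, 10mM Mg acetate, 0.01% Tween-20, 0.05% BSA. qHTS titration; luminescence read by CCD imager.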
FLuc SDR -ATP: stabilizes firefly luciferase without ATP | hit rate 7.8% among 1,300 | Potency, µM (series often up to 32.7 µM), hits mostly activators | Purified FLuc-C-HiBiT, Nano-Glo HiBiT luminescence, no ATP | shares compounds with FLuc inh-1 | AID 1963318; further: nearly all actives have a fitted effect of over 55% in size
FLuc SDR ATP: firefly luciferase binding stabilization, ATP added | shares compounds with FLuc inh-1 | purified FLuc-C-HiBiT + ATP, HiBiT complementation luminescence | Potency, µM (titrated, usually from 32.7 µM), usual class: activators | hit rate 8.7% among 1,300;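 further: signal reports ligand binding via conformational change of the enzyme rather than luciferase catalysis; nearly all actives have a fitted effect of over 55% in size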
FLuc inh-2: inhibitors of firefly luciferase enzymatic activity | purified FLuc-C-HiBiT enzyme, luciferin luminescence | Potency, µM (series often up to 32.7 µM), usual class: inhibitors | hit rate 42% among 1,300 | shares compounds with FLuc inh-1; further: nearly all actives have a fitted effect of over 70% in size
A number is an active result; 0 = inactive; ? = inconclusive; - = no result given. This is a sample that favours compounds with a hit; in the whole collection about 10% have one here. Unless noted, the call rests on the fitted dose curve; in most records, active means well fitted curve in the direction sought with a large enough effect; inconclusive means small, poorly fitted or top-dose-only effect, or another doubt; inactive means no such curve, though single readings can be large; an effect the other way counts as inactive or inconclusive.

SMILES	hNpr1 antagonist	HEK293 tox	GPT2 inhibitor	NIH3T3 tox	FLuc inh-1	FLuc SDR -ATP	FLuc SDR ATP	FLuc inh-2
CCC(C)C1=NS(=O)(=O)c2cc(NC(=O)C(C)C)ccc2N1c1ccccc1 (centres undefined)	0	0	0	?	0	-	-	-
Cc1nnc(CN(C)c2ccc(-c3nc(-c4cccc(Cl)c4)no3)cn2)o1	11µM	?	?	?	1.1µM	0	0	5µM
Cc1ccc2c(c1)C(N1CCN(C)CC1)=Nc1cccnc1N2	-	-	0	-	-	-	-	-
Cc1cnc(CCNC(=O)Nc2ccc3c(c2)OCCO3)n1C1CC1	0	0	0	0	6.31µM	0	0	?
Cc1ccc(C2=CC(c3ccccc3F)n3c(nc4ccccc43)N2)cc1C (centres undefined)	-	-	-	-	-	?	?	3.13µM
CC1CCc2nc3ncn(Cc4ccc(Cl)cc4)c(=O)c3cc2C1 (centres undefined)	-	-	-	-	-	0	0	0
O=C(C1CCN([S+](=O)([O-])c2cccs2)CC1)N1CCCC(c2nc3ccncc3[nH]2)C1 (centres undefined)	-	0	0	0	-	-	-	-
O=[S+]([O-])(c1cccs1)N1CC(Oc2ccc(F)cc2F)C1	-	?	0	?	-	-	-	-
CC(C)(C)c1ccc(C(=O)Nc2ccc(C(O)[C@H]3COCC(=O)N3Cc3ccccc3)cc2)cc1 (some centres undefined)	?	?	0	22µM	11µM	0	0	0
O=C(O)c1cccc(-c2noc(-c3ccccc3C(F)(F)F)n2)c1	-	-	-	-	-	0	0.124µM	0.0624µM
C[S+](=O)([O-])NCc1nnc2n1C(C(=O)NCc1ccc(Cl)cc1)CC2 (centres undefined)	-	0	0	0	-	-	-	-
COc1ccc(-c2cc(N3CCCN(C(=O)c4ccc(Br)cc4)CC3)n[nH]2)cc1	0	?	0	?	0	-	-	-
CCc1noc(-c2nc(-c3ccccc3C)no2)n1	0	?	0	0	14µM	0	0	0
Cc1nc2cccnc2n1CC1CCCN(S(=O)(=O)c2ccccc2)C1 (centres undefined)	0	?	0	0	0	-	-	-
Cc1cc(CNC(=O)C2CCCCn3nnnc32)c2[nH]c(-c3ccccc3)c(C)c2c1 (centres undefined)	0	25µM	0	35µM	8.9µM	0	0	?
CC(C)NC(=O)Cn1nc2c(cc1=O)CCCCC2	0	0	0	0	0	-	-	-
CCOC(=O)c1ccc(NC(=O)c2csc3c2CCCC3)cc1	-	-	-	-	-	0	0	?
NC(=O)c1cccnc1OC1CCN(C(=O)c2ccoc2)C1 (centres undefined)	0	0	0	0	0	-	-	-
c1ccc(-c2nnc3n2CCN(Cc2ccc4ccccc4c2)C3)cc1	-	?	0	?	-	-	-	-
CC(=O)N[C@@H]1C=C[C@@H](c2c(C)nn(-c3ccc(C(C)(C)C)cc3)c2C)C1	?	?	0	50µM	14µM	0	0	?
O=C(Nc1cccc(F)c1)Nc1cccc(-c2ccc(N3CCCCC3)nn2)c1	7.94µM	?	0	31.6µM	0.398µM	9.89µM	?	0.989µM
O=C(c1cccnc1)N1CCC2(CC1)CC(CCOc1ccncc1)CCO2 (centres undefined)	-	?	0	0	-	-	-	-
O=c1c2nc(N3CCC(c4ccccc4)CC3)ccc2ncn1C1CC1	?	89.1µM	0	?	1.41µM	20.2µM	?	3.6µM
CCS(=O)(=O)c1ccccc1C(=O)Nc1ccc(-c2nc3ccccc3s2)cc1	-	-	-	-	-	0	0	0
Cc1cc(C)nc(CNC(=O)c2ccc3nc(-c4ccc(F)cc4)cn3c2)n1	0	0	0	0	0	-	-	-
Cc1cn2nc(C(=O)Nc3ccc4c(c3)OCCO4)cc2c(N(C)Cc2ccccc2)n1	0	0	0	?	10µM	0	0	?
CCOC(=O)c1ccc(NC(=O)Cn2c(-c3cnccn3)nc(C)c(C)c2=O)cc1	0	?	0	0	0	-	-	-
O=C(Nc1cc(F)cc(F)c1)Nc1cccc(-c2ccc(N3CCOCC3)nn2)c1	10µM	31.6µM	0	?	1.26µM	?	?	3.13µM
COc1ccccc1-c1cccc(C(=O)N2CCC[C@H]2C(=O)NCC2CC2)c1	-	?	0	0	-	-	-	-
